Growth data for six molecules are collected here from PubChem BioAssay (NCI).

Among the test systems are SK-MEL-2 melanoma; EKVX NSCLC; SN12C renal; UO-31 renal; TK-10 renal; ACHN renal; CAKI-1 renal; A498 renal; CCRF-CEM leukemia; MOLT-4 leukemia; SR leukemia; RPMI-8226 leukemia; OVCAR-8 ovarian; OVCAR-5 ovarian; OVCAR-4 ovarian; SK-OV-3 ovarian; IGROV1 ovarian; OVCAR-3 ovarian; HS 578T breast; NCI/ADR-RES ovarian.
Holding throughout (test): NCI-60 one-dose screen, 48 h (100 = growth as untreated, 0 = no growth, -100 = all killed)
Holding throughout (settings): 10 µM unless noted

This is part of a sample that, as a whole, favours compounds with a hit. Of some 83,000 tested, about 20% had one in any assay.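 Compound tested at a single concentration for 48 hours in 96-well plates; a percent growth value below 10 was scored as active.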 Unmarked numbers belong to inactive results. Activity calls are given as the source filed them.

For `O=C(/C=C\c1ccc(O)c(O)c1)c1ccccc1O`, the growth in the experiment with SK-MEL-2 melanoma is 125%; with EKVX NSCLC it was 73.3%; in the experiment on SN12C renal, 71.9%; in the experiment with UO-31 renal, 49.6%; in the experiment on TK-10 renal, 88.7%; in the experiment with ACHN renal, 78.3%. Further, the growth in the experiment with CAKI-1 renal is 8.01% (active); with A498 renal it was 98.9%; in the experiment with CCRF-CEM leukemia, 14.7%; with MOLT-4 leukemia, 49.1%; in the experiment on SR leukemia, -13.3% (active); in the experiment with RPMI-8226 leukemia, 5.13% (active). Further, the growth with OVCAR-8 ovarian was 69.4%; in the experiment with OVCAR-5 ovarian, 103%; with OVCAR-4 ovarian, 74.9%; in the experiment on SK-OV-3 ovarian, 97%; in the experiment with IGROV1 ovarian, 46.3%; in the experiment on OVCAR-3 ovarian it was 73.8%. For the same molecule, the growth was 91.8% with HS 578T breast and 74.3% in the experiment on NCI/ADR-RES ovarian.
Turning to `CC/C(=C(/c1ccc(Cl)cc1)c1ccc(OCCN(CC)CC)cc1)c1ccc(OC)cc1`, the growth was 89.5% in the experiment on SK-MEL-2 melanoma; 62.2% with EKVX NSCLC; 67.5% in the experiment on SN12C renal; 67.5% in the experiment on UO-31 renal; 64.9% with TK-10 renal; 79.4% in the experiment on ACHN renal. For the same molecule, the growth was 77% in the experiment on CAKI-1 renal; 104% in the experiment on A498 renal; 24.3% in the experiment with CCRF-CEM leukemia; 19.7% in the experiment on MOLT-4 leukemia; -26% (active) with SR leukemia; -21.4% (active) in the experiment with RPMI-8226 leukemia. For the same molecule, the growth in the experiment on OVCAR-8 ovarian is 60.4%; in the experiment with OVCAR-5 ovarian, 61.5%; in the experiment on OVCAR-4 ovarian, 70%; with SK-OV-3 ovarian it was 89.8%; in the experiment on IGROV1 ovarian it was 60.4%; in the experiment with OVCAR-3 ovarian, 65.8%. The growth in the experiment on HS 578T breast is 81.5%; in the experiment on NCI/ADR-RES ovarian it was 69.7%.
Regarding `CC1(C)CCC[C@]23C(=O)O[C@](O)(C(=O)C4=C[C@@](C)(/C=C/CCCc5ccc6ccc7cccc8ccc5c6c78)CC[C@@]42O)[C@@H]13`, the growth was -61.8% (active) with SK-MEL-2 melanoma; -84.9% (active) in the experiment with EKVX NSCLC; -94.4% (active) in the experiment on SN12C renal; -97.1% (active) in the experiment on UO-31 renal; -88.7% (active) in the experiment with TK-10 renal; -100% (active) in the experiment with ACHN renal. The growth with CAKI-1 renal was -98.5% (active); with A498 renal, -87.9% (active); in the experiment with CCRF-CEM leukemia, 0.0961% (active); in the experiment with MOLT-4 leukemia it was 9.46% (active); in the experiment on SR leukemia, 9% (active); in the experiment with RPMI-8226 leukemia, -21.4% (active). Further, the growth in the experiment with OVCAR-8 ovarian was -34.2% (active); in the experiment on OVCAR-5 ovarian it was -75.7% (active); in the experiment on OVCAR-4 ovarian, -92.3% (active); in the experiment with SK-OV-3 ovarian, -66.2% (active); in the experiment with IGROV1 ovarian, -83% (active); in the experiment with OVCAR-3 ovarian, -82% (active). The growth in the experiment with HS 578T breast is -7.13% (active); in the experiment with NCI/ADR-RES ovarian, -18.7% (active).
`N=C(N)c1ccc(-c2ccc(-c3ccc(Cl)cc3Cl)s2)nc1`: the growth in the experiment with SK-MEL-2 melanoma was 109%; in the experiment with EKVX NSCLC, 93.6%; in the experiment with SN12C renal it was 81%; in the experiment with UO-31 renal, 91.3%; in the experiment on TK-10 renal, 122%; with ACHN renal it was 74.2%. The growth with CAKI-1 renal was 39.1%; in the experiment on A498 renal, 104%; in the experiment with CCRF-CEM leukemia, 39.1%; in the experiment with MOLT-4 leukemia, 13.5%; in the experiment with SR leukemia, 5.54% (active); in the experiment with RPMI-8226 leukemia it was 0.186% (active). The growth is 36.2% in the experiment with OVCAR-8 ovarian; 80.2% with OVCAR-5 ovarian; 98.2% in the experiment on OVCAR-4 ovarian; 91.3% with SK-OV-3 ovarian; 50.6% in the experiment with IGROV1 ovarian; 64.4% with OVCAR-3 ovarian. Also, the growth with HS 578T breast was 90.1%; with NCI/ADR-RES ovarian it was 96.7%.
Take `CCN(CC)CCCC(Nc1c2ccc(Cl)cc2nc2ccc(OC)cc12)c1ccncc1` (stereo not given): the growth in the experiment on SK-MEL-2 melanoma is 108%; with EKVX NSCLC, 87%; with SN12C renal, 63.5%; in the experiment on UO-31 renal, 54.3%; with TK-10 renal, 81.8%; in the experiment with ACHN renal, 57%. Further, the growth in the experiment on CAKI-1 renal was 90.2%; with A498 renal, 81.8%; in the experiment on CCRF-CEM leukemia it was 59.8%; with MOLT-4 leukemia, 18.3%; with SR leukemia, -6.47% (active); with RPMI-8226 leukemia, 74.3%. The growth was 58.4% in the experiment on OVCAR-8 ovarian; 96.6% with OVCAR-5 ovarian; 68.5% with OVCAR-4 ovarian; 97.6% with SK-OV-3 ovarian; 75.7% with IGROV1 ovarian; 95.6% in the experiment with OVCAR-3 ovarian. Further, the growth in the experiment on HS 578T breast was 97.5%; in the experiment on NCI/ADR-RES ovarian, 81.4%.
Turning to `CCOc1cc(\C=N/N=C(N)/C(N)=N\N=C/c2ccc(O)c(OCC)c2)ccc1O`, the growth was 126% in the experiment with SK-MEL-2 melanoma; 106% with EKVX NSCLC; 101% in the experiment on SN12C renal; 88.7% in the experiment on UO-31 renal; 127% with TK-10 renal; 96.5% with ACHN renal. For the same molecule, the growth was 94.5% in the experiment on CAKI-1 renal; 106% in the experiment on A498 renal; 49.7% in the experiment with CCRF-CEM leukemia; 59.2% with MOLT-4 leukemia; 88.8% in the experiment with SR leukemia; 94.8% in the experiment on RPMI-8226 leukemia. Besides, the growth with OVCAR-8 ovarian was 67.9%; in the experiment with OVCAR-5 ovarian it was 115%; in the experiment with OVCAR-4 ovarian it was 105%; with SK-OV-3 ovarian, 113%; in the experiment with IGROV1 ovarian, 129%; with OVCAR-3 ovarian it was 113%. The growth is 113% in the experiment on HS 578T breast and 98.7% in the experiment on NCI/ADR-RES ovarian.
